# According to ChEMBL document CHEMBL3988442, “University of Dundee, Small-Polar-MMV Screening Library” (2021):
# The whole screen tested about 53,000 compounds, of which about 900 (1.7%) showed an effect of 50% or more. The entries come from a sample that favours strong results as a whole.
# Test system: Mycobacterium tuberculosis
# Experiment: Cornell - Phenotypic assay to identify agents that inhibit growth of Mycobacterium tuberculosis
# Format: functional
# Design: scale not given: direction of the effect not stated beside the values
# Conditions: 10 mM as filed; unlikely as a test dose
row,SMILES,Percent Effect
1,CCC(C(=O)N(C)C)n1ccc2ncccc2c1=O (stereo unspecified),6.503%
2,Cn1cc(C2CCCN2C(=O)c2cn(-c3ccccc3)nn2)cn1 (stereo unspecified),-26.03%
3,COC[C@@H]1CCC[C@]12CN(CCc1ccccc1)CCO2.O=C(O)C(F)(F)F,-4.553%
4,N#Cc1c(Cl)nsc1NCc1ccc(N2CCSCC2)cc1,23.04%
5,CN1CCc2nnc(C3CCCN3S(=O)(=O)c3ccc(F)cc3)n2CC1 (stereo unspecified),59.34%
6,Cc1ccc(-c2nnc(CN3CCN(c4ccccn4)CC3)o2)cc1,-16.82%
7,CC(=O)N(Cc1noc(C2CC2)n1)C1CCN(CC2CCOCC2)C1 (stereo unspecified),-29.12%
8,Cc1ccccc1C1CCCN1Cc1ccc(S(=O)(=O)N(C)C)o1 (stereo unspecified),23.54%
9,CN1CCC(NC(=O)Nc2ccc(Br)c(F)c2)C1=O (stereo unspecified),8.703%
10,Cc1cccc(CN2CCCCC23CCNC3)n1.O=C(O)C(F)(F)F.O=C(O)C(F)(F)F (stereo unspecified),9.569%
11,CC(C)C1SCC(=O)Nc2c1cnn2C(C)C (stereo unspecified),18.65%
12,Cc1nc(-n2nc(C3CC3)cc2NC(=O)C(C)C)[nH]c(=O)c1C,77.31%
13,COc1ccc(-c2nc(CNCCn3cccn3)cs2)cc1,49.39%
14,Cc1cc(C)nc(N2CCC(c3cc(CCO)[nH]n3)C2)n1 (stereo unspecified),21.68%
15,O=C(O)C(F)(F)F.O=C(c1cocn1)N1C[C@H]2CCC[C@@]2(COc2ccccn2)C1,78.33%
16,CO[C@@H]1CCN(Cc2ccccn2)[C@@H]2CN(Cc3ccco3)C[C@@H]21.O=C(O)C(F)(F)F.O=C(O)C(F)(F)F.O=C(O)C(F)(F)F,-14.11%
17,Cc1nn(C)cc1S(=O)(=O)N[C@@H]1CCC[C@@H](N2CCCC2)[C@@H]1O,19.92%
18,O=C1COC2(CCN(Cc3ccco3)CC2)CN1Cc1cccnc1,24.6%
19,CC(C)C[C@@H]1N[C@H](C(=O)NCC2CC2)Cc2c[nH]c3cccc1c23,40.17%
20,Cc1cccc(CS(=O)(=O)NCc2nn(C)c3c2CCCC3)c1,18.68%
21,CC(C)N1CC[C@@](C)(O)[C@H](n2ccc(=O)[nH]c2=O)C1,-3.084%
22,Cc1ccc(OCC(=O)Nc2cc(C(=O)O)cc(S(C)(=O)=O)c2)cc1C,18.88%
23,CN(c1ccc(CNc2ccc(Cl)cn2)cc1)S(C)(=O)=O,21.91%
24,Cc1ccccc1C(=O)N1C[C@@H](O)[C@H](N2CCOCC2)C1,51.24%
25,Cc1cc(C)c(C(=O)N(C)CCN(C)C(=O)c2[nH]c(C)cc2C)[nH]1,1.614%
26,Cc1ccccc1CS(=O)(=O)c1nnc(C(C)NC(=O)OC(C)(C)C)o1 (stereo unspecified),104.2%

row,SMILES,Percent Effect
1,CNC(=O)C1CN(Cc2ccc(C#N)cc2F)c2ccccc2O1 (stereo unspecified),105.9%
2,NC(=O)CN1CC(c2nc(C3CC3)no2)C1.O=C(O)C(=O)O,-1.644%
3,COc1cc(C2C3=C(COC3=O)Nc3[nH]nc(C)c32)cc(Br)c1O (stereo unspecified),101.5%
4,CCc1nccn1C1CCCN(C(=O)c2c(C)nsc2NC)C1 (stereo unspecified),-1.736%
5,CC(C)(C)C(=O)NCCC(=O)NC(C)(C)c1ccc2c(c1)OCO2,11.96%
6,COc1ccccc1OC1CN(C(=O)c2ccc(C(C)=O)s2)C1,-4.28%
7,O=S(=O)(NC1CCCCC12OCCO2)c1ccc2c(c1)OCCO2 (stereo unspecified),44.93%
8,NCCc1nc(N(Cc2nccs2)C2CC2)c2ccccc2n1,-24.34%
9,COc1ccc2c3c1CN(C(=O)N(C)C)CC3=CC(C)(C)CO2,89.58%
10,COC(=O)Cn1ccc(NS(=O)(=O)c2ccc3c(c2)CCC3)n1,-1.96%
11,O=C(c1cc2cccc(F)c2[nH]1)N1C[C@@H](O)[C@H](N2CCCC2)C1,36.56%
12,CNC(=O)COc1ccc(CNCc2c(C)nn(C)c2N(C)C)cc1,-6.953%
13,CCC(=O)N1CCCCC1c1nc(O)c2c(n1)CN(S(=O)(=O)CC)CC2 (stereo unspecified),9.253%
14,O=C(NCC1CCCO1)Nc1nnc(C(F)(F)F)s1 (stereo unspecified),1.87%
15,CCOC(=O)NCCC(O)c1ccoc1 (stereo unspecified),23.86%
16,CCc1csc(C2CCCN(C(=O)c3ccc(=O)n(CC)n3)C2)n1 (stereo unspecified),-10.64%
17,O=C(O)C(F)(F)F.O=C1Nc2ccccc2C12CCN(Cc1cccs1)CC2,50.44%
18,Cc1cnn(CC2CCCN2C(=O)CCc2nc3ccccc3[nH]2)c1 (stereo unspecified),16.22%
19,Cc1nc(C)n(CC2CCCN2Cc2nc3ccccc3c(=O)[nH]2)n1 (stereo unspecified),-38.81%
20,CCN(CC)C(=O)CN1CCC2(C=Cc3cc(Cl)c(C)cc3O2)CC1,52.2%
21,Cc1ccc(C(=O)Nc2nc(C)no2)cc1,27.63%
22,CCSc1cccc(NCc2cccnc2)c1,12.75%
23,c1cc(N2CCCCC2)ccc1-c1noc(CN2CCOCC2)n1,5.485%
24,CC(C)C[C@@H]1N[C@H](C(=O)NC(C)C)Cc2c[nH]c3cccc1c23,22.96%
25,O=C(O)C(F)(F)F.O=C1COC2(CCN(Cc3nccs3)CC2)CN1c1ccccc1,8.785%
26,Cc1ccc(OCc2nc(CNCCn3cccn3)cs2)cc1,44.09%

row,SMILES,Percent Effect
1,O=C(Nc1ccnn1C1CCCC1)c1ccc(NC2CC2)nc1,16.19%
2,CCc1sc(-c2nnc(CNC(C)Cn3cc(C)cn3)o2)cc1C (stereo unspecified),15.55%
3,CCN(CC)C(=O)Nc1ccc(N2CCSCC2)cc1C,107.3%
4,O=C(NCc1ccco1)[C@H]1COC[C@H]2CN(Cc3ccoc3)C[C@H]21.O=C(O)C(F)(F)F,-10.46%
5,CC1(C)CC(=O)c2cnc3nc(N4CCCC4)[nH]c(=O)c3c2C1,23.1%
6,CC(=O)N[C@@H]1CN(C2CCN(c3cccc(Cl)c3)CC2)C[C@H]1C(C)C,62.82%
7,NC(=O)N1CCC(C(=O)NC2CCc3nccn3C2)CC1 (stereo unspecified),-11.45%
8,Cc1ncsc1-c1nnc(C2CCCN2C(=O)Cn2cccn2)o1 (stereo unspecified),-1.275%
9,Cc1nn(CCO)c(C)c1CNC1CCOc2ccccc21.Cl (stereo unspecified),28.69%
10,CNC(=O)c1cc(NC(=O)Nc2cnn(CC(C)C)c2)ccc1F,69.74%
11,CN(Cc1cccnc1)[C@@H]1CN(Cc2ccccn2)[C@@H]2CCCO[C@H]12,51.65%
12,CCc1ccccc1NC(=O)c1cnn(C)c1C,25.28%
13,CSc1cccc(CNC(=O)[C@H]2CNC[C@@H](C(=O)N3CCOCC3)C2)c1,-25.42%
14,OCC(CO)N1CCCC(Cc2ccnc(Nc3ccccn3)c2)C1 (stereo unspecified),10.34%
15,CCc1ccc(CN(C)C(=O)C(c2ccccc2F)N(C)C)nc1 (stereo unspecified),0.2159%
16,Cc1ncncc1C(=O)N1CCOC(C(=O)NC2CCCC2)C1 (stereo unspecified),-44.04%
17,CCOc1ccccc1C(=O)NCCC(O)c1ccoc1 (stereo unspecified),22.79%
18,Cc1cc(NCCCNc2cccnc2)n2nc(C)c(C)c2n1,31.25%
19,O=C(O)C(F)(F)F.O=C(O)C(F)(F)F.c1cncc(OC[C@@]23CCC[C@@H]2CN(CC2CCOCC2)C3)c1,-8.459%
20,COc1ccccc1C1(NCc2c(C)nc3c(C)cccn23)CCCC1.Cl,-17.64%
21,CCCc1cncnc1N1CCC2(CCC(=O)N(CCOC)C2)CC1,-26.49%
22,O=C(O)CC(CC(=O)N(Cc1ccsc1)C1CC1)c1cccs1 (stereo unspecified),15.88%
23,CC(C)n1ccc(CN2CCN(c3cc(NC4CC4)nc(N)n3)CC2)c1,13.37%
24,CCn1cc2c(n1)C(COC)CN(Cc1ccccn1)C2 (stereo unspecified),96.31%
25,CCc1c(O)nc(SCC(=O)c2ccccc2)n(-c2ccccc2)c1=O,13.57%
26,O=C(Nc1cccnc1-n1cc(Br)cn1)C1CCCC1,-1.816%

row,SMILES,Percent Effect
1,Cc1ccccc1C(C(=O)NCCSC(C)C)N(C)C (stereo unspecified),29.49%
2,Cc1cn2nc(N3CCn4c(nnc4C(C)C)C3)sc2n1,-4.534%
3,COc1cccc2c1OCC(Cc1ccc(N)nc1C)C2 (stereo unspecified),28.19%
4,COC1COC2(CCN(Cc3ccc4ccccc4n3)CC2)C1.O=C(O)C(F)(F)F.O=C(O)C(F)(F)F (stereo unspecified),14.78%
5,c1ccc(N(CCn2cncn2)CC2CC2)cc1,-28.11%
6,CC1Cc2cc(-c3cncn3CC(=O)NC(C)(C)C)ccc2N1C.Cl (stereo unspecified),-2.378%
7,CNc1cc(C2CCCN2C(=O)c2ccc(=O)[nH]n2)ccn1.O=CO (stereo unspecified),2.671%
8,CN(C)[C@@H]1CN(Cc2cccnc2)C[C@H]1c1cn(C)c2ccccc12.Cl,6.134%
9,COc1cc(CCC(=O)N2CCC(c3cc4nccnc4[nH]3)CC2)on1,16.88%
10,CCN1CC(C(=O)N(C)Cc2cc3cc(F)ccc3[nH]2)CC1=O (stereo unspecified),42.66%
11,Cc1nn(C)c(C)c1C1CCCN1CCCc1nc2ccccc2o1 (stereo unspecified),65.17%
12,COc1ccc2[nH]c(CNc3cc(C4CCNCC4)nc(C)n3)cc2c1,70.58%
13,CS(=O)(=O)N1CCC2(CC1)CN(CC1CCOC1)c1ccccc12.O=C(O)C(F)(F)F (stereo unspecified),24.53%
14,CCc1nc(C2CCCN2C(=O)c2csc(COC)n2)no1 (stereo unspecified),-20.84%
15,CCN1CCN(C(C)(C)CNc2nc(C)cc(C3CCC3)n2)CC1,8.458%
16,Cn1ccnc1-c1ccc(NCCC2COc3ccccc3O2)nn1 (stereo unspecified),46.99%
17,O=C(C[S+]([O-])Cc1csc(C2CCCC2)n1)NC1CCCC1 (stereo unspecified),8.301%
18,CC(C)COC(=O)N1CC(=O)N(CCCc2ccccc2)CC(O)C1 (stereo unspecified),6.947%
19,Oc1ccc(Cl)cc1CNCc1ccccc1Cl,26.21%
20,Cc1nn(C)c2nc(NCCCN3CCCC(CO)C3)sc12 (stereo unspecified),5.889%
21,COc1ccc(Cl)cc1-c1nc(N)nc(N)n1,-5.371%
22,COCC(O)CN1CCC(=O)N(CC=C(C)C)Cc2ccccc21 (stereo unspecified),-1.382%
23,COCc1nc2cc(NCc3cc[nH]n3)ccc2o1,106.8%
